Laboratory results: the supplement of paper PMC8975748
Where a name gives a salt, the structure may show the parent alone.

tested on: Saccharomyces cerevisiae BY4741 SeMeCo community; assay: z-score of subpopulation abundance vs DMSO median, subpopulation auxotrophic for LU; higher = larger share of this subpopulation than in DMSO controls; settings: 10 µM; 24 h; SM minimal medium; subpopulation (auxotrophy): LU
Outline: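 A Saccharomyces cerevisiae BY4741 community carried four plasmids, each restoring one auxotrophy and encoding a distinct fluorescent protein. It was pre-grown overnight to OD600 1.0, diluted to 0.3, and 70 µl was added to 384-well plates acoustically predosed with library drugs (10 µM final), then grown 24 h in minimal SM medium. Cells were paraformaldehyde-fixed and imaged by automated confocal microscopy, with single-auxotroph fluorescent strains setting thresholds and autofluorescence correction. Each subpopulation's abundance was scored as a z-score against the vehicle-well median.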

| SMILES | z-score of subpopulation abundance |
| --- | --- |
| Cn1nnnc1SCC1=C(C(=O)O)N2C(=O)[C@@H](NC(=O)[C@H](OC=O)c3ccccc3)[C@H]2SC1 [Cefamandole nafate] | -1.46 |
| CC(=O)[C@@]1(O)CC[C@H]2[C@@H]3C[C@H](C)C4=CC(=O)CC[C@]4(C)[C@H]3CC[C@@]21C [Medroxyprogesterone] | 0.44 |
| CC[N+](CC)(CC)CC [Tetraethylammonium bromide] | 1.18 |
| CCC1(c2ccccc2)C(=O)NCNC1=O [Primidone] | -0.48 |
| CCCCOc1cc(C(=O)OCCN(CC)CC)ccc1N [Oxybuprocaine HCl] | -0.72 |
| C[N+]1(C)[C@@H]2CC[C@H]1C[C@@H](OC(=O)C(O)c1ccccc1)C2 (stereo partly specified) [Homatropine Methylbromide] | 0.06 |
